Assay [1] in a line: qHTS assay for small molecule agonists of the p53 signaling pathway (AID 651631; calls by dose curve; note: nearly all actives have a fitted effect of over 15% in size; note: potency is the fitted concentration of half-maximal effect). Put shortly:
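Fluorescence intensity from cleaved LiveBLAzer B/G substrate (2 h, room temperature) served as the signal. Beforehand, HCT-116 reporter cells bearing p53 response elements were treated 16 h at 37 °C with DMSO-dissolved compounds.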
A general note: qHTS replaces the single test concentration by a dilution series.

The nature of assay [2]: qHTS assay for small molecule agonists of the p53 signaling pathway - cell viability (AID 651633; calls by dose curve; note: nearly all actives have a fitted effect of over 30% in size; note: potency is the fitted concentration of half-maximal effect). Summed up:
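p53RE-bla cells, seeded at 4,000 per well and rested 5 h at 37 C/5% CO2, received compounds in DMSO for 16 h at 37 C. CellTiter-Glo was then added, and luminescence was read after 30 min at room temperature to gauge cytotoxicity.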

The nature of assay [3]: qHTS assay for small molecules that induce genotoxicity in human embryonic kidney cells expressing luciferase-tagged ATAD5 - cell viability (AID 651634; calls by dose curve; note: nearly all actives have a fitted effect of over 25% in size; note: potency is the fitted concentration of half-maximal effect). Put shortly: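 Seeding of 2,000 HEK293T ATAD5-luciferase cells per well preceded pin-tool compound transfer. Plates sat 15.5 hr at 37C under 5% CO2, then fluorescence was read after 30 min with CellTiter-Fluor.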
Assay [4] in a line: qHTS assay for small molecule disruptors of the mitochondrial membrane potential - cell viability (AID 720634; calls by dose curve; note: nearly all actives have a fitted effect of over 20% in size; note: potency is the fitted concentration of half-maximal effect). Put shortly:
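Measuring cytotoxicity alongside mitochondrial potential, the screen quantified ATP by luminescence in HepG2 cells after 1 hr compound incubation and a 30 min room-temperature CellTiter-Glo step.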

The nature of assay [5]: qHTS assay for small molecule disruptors of the mitochondrial membrane potential (AID 720635). Note: potency is the fitted concentration of half-maximal effect. Put shortly: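 HepG2 cells (2,000/well) attached overnight at 37C, then took compound for 1 hr at 37C, 5% CO2. Mito-MPS dye was added for 30 min; fluorescence was read at 490/535 nm (monomers) and 540/590 nm (aggregates).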
A short description of assay [6]: qHTS assay to test for compound auto fluorescence at 590 nm (red) in HepG2 cells (AID 720674). Put shortly:
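Intrinsic compound fluorescence in the red window (Ex/Em 540/590 nm) is measured in attached HepG2 cells exposed for 1 hr, DMSO vehicle as baseline, benchmarked to Rose Bengal sodium.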

Assay [7] can be described thus: qHTS assay to test for compound auto fluorescence at 535 nm (green) in HepG2 cells (AID 720675).
Assay [8] in a line: qHTS assay to test for compound auto fluorescence at 460 nm (blue) in HEK293 cells (AID 720678). Summed up: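 Measured: blue fluorescence (Ex 405/Em 460 nm) of compound-treated HEK293 cells, incubated overnight at 37C with 5% CO2 and scaled to triamterene equivalents.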
Assay [9] is described as follows: qHTS assay to test for compound auto fluorescence at 590 nm (red) in HEK293 cells (AID 720679). Summed up:
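Using HEK293 cells at 2,000 per well, the screen added 23 nL of each compound after cell attachment and incubated overnight (37C, 5% CO2). The plate reader then captured red-label fluorescence, Ex/Em 540/590nm.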

The nature of assay [10]: qHTS assay for small molecules that induce genotoxicity in human embryonic kidney cells expressing luciferase-tagged ATAD5 (AID 651632). Note: nearly all actives have a fitted effect of over 15% in size. Summed up: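 Reporter cells (HEK293T) express luciferase-tagged ATAD5, a protein that accumulates after DNA damage. Treat 16 hr at 37C/5% CO2, add Amplite, wait 30 min at RT, and read luminescence.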

Structures are written as SMILES. Values joined by “and” are separate entries in the source; they are usually repeats but may differ in a detail not shown here. Equal values may be shown once. Results filed as inconclusive are left out. More than one record can exist for a structure, and the calls need not agree. Active and inactive are the calls of the source. Unless noted, calls come from the whole dose curve; as a rule, active = well fitted curve in the direction sought with a large enough effect in the repeat runs; inconclusive = weak or mixed curves; inactive = no such curve, though single readings can be large; an effect the other way counts as inactive or inconclusive.

With `ClCC(Cl)CCl`, the Potency result in assay [1], in assay [2], in assay [3], in assay [4], in [5] and in assay [8] was “inactive” throughout. The molecule was called inactive in [6], in [7] and in assay [9].
For the molecule `COP(=O)(NC(C)=O)SC` (centres undefined), the Potency result in assay [1], in [2], in assay [3], in [4] and in assay [8] was “inactive” each time. For the same molecule, the call in assay [6], in assay [7] and in assay [9] was inactive.
On to `C[C@]12CC[C@H]3[C@@H](CCC4=CC(=O)CC[C@@H]43)[C@@H]1CC[C@@H]2O`, for which the Potency entry in assay [1], in [2], in [3], in [4], in [5] and in assay [8] was “inactive” in each case. The outcome in assay [6], in assay [7] and in assay [9] was inactive.
On to `CS(=O)(=O)NC(=O)c1cc(Oc2ccc(C(F)(F)F)cc2Cl)ccc1[N+](=O)[O-]`, for which the Potency entry in assay [1], in assay [2], in assay [3] and in assay [8] was “inactive” throughout. Further, the molecule was called inactive in [6], in assay [7] and in assay [9].
For the molecule `CC(O)CN(CC(C)O)CC(C)O` (centres undefined), the Potency result in assay [1], in [2], in assay [3], in [4], in assay [5] and in assay [8] was “inactive” each time. For the same molecule, the molecule was called inactive in assay [6] and in [9].
With `CCC[CH2][Sn]([Cl])([CH2]CCC)[CH2]CCC`, the Potency result in [10] and in assay [8] was “inactive” throughout. For the same molecule, the Potency in [2] was 687 nM (active) and 1.22 µM (active); in assay [3], 612 nM (active) and 3.06 µM (active); in assay [4] it was 1.73 µM (active) and 4.86 µM (active); in assay [5], 61.3 nM (active) and 122 nM (active). In addition, the molecule was called inactive in assay [6], in assay [7] and in [9].
Take `CCCCCCCCCCCCCl`: the Potency entry in assay [1], in assay [2], in [3], in assay [4], in [5] and in assay [8] was “inactive” throughout. Also, the molecule was classed as inactive in assay [6], in assay [7] and in assay [9].
In the case of `O=[N+]([O-])c1ccc(Nc2ccccc2)cc1`, the Potency result in [10], in [2] and in [8] was “inactive” throughout. The Potency in assay [3] was 54.5 µM (active); in [4] it was 61.1 µM (active); in assay [5] it was 7.75 µM (active) and 2.73 µM (active). Moreover, the result in assay [6], in assay [7] and in [9] was inactive.
`CCC1(c2ccc(N)cc2)CCC(=O)NC1=O` (centres undefined): the Potency result in [10], in assay [2], in [3], in assay [4], in [5] and in [8] was “inactive” each time. The outcome in assay [6], in [7] and in assay [9] was inactive.
As to `O=C(O)c1nn(Cc2ccc(Cl)cc2Cl)c2ccccc12`, the Potency entry in assay [1], in [2], in [3], in assay [4], in assay [5] and in assay [8] was “inactive” in each case. The outcome in [6] and in [9] was inactive.
For `CCC/C=N/O`, the Potency entry in assay [1], in assay [2], in [3], in assay [4], in assay [5] and in assay [8] was “inactive” in each case. In addition, the molecule was called inactive in assay [6] and in assay [9].
Take `CC(C)(O)C#N`: the Potency result in [1], in assay [2], in assay [3], in assay [4], in assay [5] and in assay [8] was “inactive” in each case. Moreover, the call in assay [6], in [7] and in assay [9] was inactive.
For `CC[n+]1c(-c2ccccc2)c2cc(N)ccc2c2ccc(N)cc21`, the Potency in assay [1] is 3.35 µM (active) and 10.6 µM (active) and 2.16 µM (active); in assay [2] it was 9.44 µM (active) and inactive; in assay [3], 23.7 µM (active) and 54.2 µM (active); in [5], 2.21 µM (active). In addition, the Potency result in assay [4] and in assay [8] was “inactive” throughout. The result in [6] and in assay [9] was inactive.
As to `Oc1ccc(Cl)cc1Cl`, the Potency result in assay [1], in assay [2], in assay [3], in assay [4] and in assay [8] was “inactive” each time. Also, the Potency in assay [5] is 30.4 µM (active) and 27.3 µM (active). For the same molecule, the outcome in [6] and in [9] was inactive.
With `Nc1ccc([N+](=O)[O-])cc1N`, the Potency result in assay [10], in assay [2], in assay [4] and in [8] was “inactive” throughout. The Potency in assay [3] was 54.4 µM (active); in assay [5], 30.6 µM (active). The call in assay [6], in assay [7] and in assay [9] was inactive.
On to `CC1(C)Cc2cccc(O)c2O1`, for which the Potency result in [10], in [2], in [3], in assay [4], in assay [5] and in assay [8] was “inactive” each time. Moreover, the result in assay [6], in assay [7] and in assay [9] was inactive.
On to `C=C(C)C#N`, for which the Potency entry in assay [1], in assay [2], in assay [3] and in assay [8] was “inactive” each time. Besides, the outcome in assay [6] and in assay [9] was inactive.
On to `CCNc1nc(Cl)nc(NC(C)(C)C#N)n1`, for which the Potency result in assay [1], in assay [2], in assay [3], in assay [4], in assay [5] and in assay [8] was “inactive” each time. In addition, the molecule was called inactive in assay [6] and in assay [9].
As for `c1ccc2c(c1)Nc1ccccc1S2`, the Potency entry in assay [1], in [2], in assay [3] and in assay [8] was “inactive” in each case. Further, the Potency is 29.8 µM (active) in [4]; 7.5 µM (active) and 4.33 µM (active) in assay [5]. Besides, the molecule was classed as inactive in assay [6] and in [9].
On to `c1ccc(C2CO2)cc1` (centres undefined), for which the Potency entry in assay [1], in assay [2], in assay [3], in [4], in [5] and in assay [8] was “inactive” in each case. Also, the molecule was called inactive in assay [6] and in assay [9].
In the case of `CCOC(=O)c1ccccc1N`, the Potency result in assay [10], in assay [2], in [3], in assay [4], in [5] and in assay [8] was “inactive” each time. Moreover, the molecule was classed as inactive in assay [6], in assay [7] and in assay [9].
For the molecule `Clc1ccc(C(Cl)(Cl)Cl)cc1`, the Potency result in [1], in assay [2], in assay [3], in [4], in assay [5] and in assay [8] was “inactive” each time. The call in assay [6] and in assay [9] was inactive.
On to `S=c1[nH]c2ccccc2[nH]1`, for which the Potency result in [1], in [2], in [3], in [4], in assay [5] and in [8] was “inactive” throughout. Moreover, the outcome in assay [6], in assay [7] and in assay [9] was inactive.
Regarding `CCOP(=O)(OCC)OCC`, the Potency result in assay [1], in [2], in [3], in assay [4], in assay [5] and in assay [8] was “inactive” throughout. The molecule was classed as inactive in [6], in assay [7] and in assay [9].
As to `CC(C)CON=O`, the Potency entry in [1], in [2], in assay [3], in [4], in assay [5] and in assay [8] was “inactive” in each case. Moreover, the outcome in assay [6] and in [9] was inactive.
With `CN(C)c1nc(=O)n(C2CCCCC2)c(=O)n1C`, the Potency result in [10], in assay [2], in assay [3], in assay [4], in assay [5] and in assay [8] was “inactive” each time. Further, the molecule was classed as inactive in [6], in [7] and in [9].
Turning to `CC(C)Nc1ccc(Nc2ccccc2)cc1`, the Potency is 26.6 µM (active) and 68.3 µM (active) and 30.6 µM (active) in assay [1]; 23.7 µM (active) and inactive in assay [2]; 21.1 µM (active) and 60.9 µM (active) and 61.1 µM (active) in assay [5]. For the same molecule, the Potency result in assay [3] and in assay [8] was “inactive” in each case. The molecule was called inactive in assay [6], in [7] and in assay [9].
On to `Cl`, for which the Potency result in assay [3] and in assay [8] was “inactive” in each case. Besides, the result in [6] and in assay [9] was inactive.
In the case of `CSc1nc(NC(C)C)nc(NC(C)C)n1`, the Potency result in [2], in assay [3], in [4] and in assay [8] was “inactive” throughout. Moreover, the molecule was classed as inactive in assay [6] and in [9].
Regarding `COP(=S)(OC)SCn1nnc2ccccc2c1=O`, the Potency result in [2], in [3] and in assay [8] was “inactive” throughout. The result in assay [6] and in [9] was inactive.
For `CCNCC`, the Potency entry in assay [2], in assay [3], in assay [4], in assay [5] and in assay [8] was “inactive” each time. Further, the molecule was called inactive in assay [6], in assay [7] and in [9].

The values are drawn from PubChem BioAssay (Tox21).
